This is an account of results in PubChem BioAssay.

Unmarked numbers belong to inactive results. No rule for the calls is given here. Where a SMILES comes first, the peptide text is derived from it. The star is where a group is joined. Boc = CC(C)(C)OC(=O)*

The target of this assay is Pantothenate synthetase (Mycobacterium tuberculosis (strain ATCC 25618 / H37Rv)) (UniProt P9WIL5). The experiment in a line: Recombinant Mtb pantothenate synthetase (PanC) inhibitors, coupled enzyme, confirmatory (AID 375).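 Also: 0% = full reaction with vehicle and 100% = no enzyme background.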 Conditions: coupled enzyme assay; at 10 µM, stronger effect = higher value.
Chain of Pantothenate synthetase (Mycobacterium tuberculosis (strain ATCC 25618 / H37Rv)) (P9WIL5 whole entry, looked up): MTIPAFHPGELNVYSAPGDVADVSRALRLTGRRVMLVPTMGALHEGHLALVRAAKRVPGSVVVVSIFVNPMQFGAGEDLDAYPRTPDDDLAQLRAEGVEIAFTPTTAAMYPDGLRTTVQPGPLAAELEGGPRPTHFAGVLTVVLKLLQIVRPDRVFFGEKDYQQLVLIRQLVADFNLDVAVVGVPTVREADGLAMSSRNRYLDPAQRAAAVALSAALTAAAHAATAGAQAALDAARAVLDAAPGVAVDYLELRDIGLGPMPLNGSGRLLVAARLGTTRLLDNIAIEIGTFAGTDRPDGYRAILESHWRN
With `CC1=C(n2nnc3ccccc32)C(c2ccccc2)C(C#N)=C(N)O1` (stereo not given), the inhibition was 5%.

As to `Cc1cc2ccccc2n1CCNC(=O)C1CC1`, the inhibition is 1%.

Consider `CCOC(=O)c1sc2cccc(F)c2c1N`, for which the inhibition was 13%.

Regarding `CCCCn1c(SCC(=O)NCc2ccccc2)nc2ccc(N3CCOCC3)cc2c1=O`, the inhibition was 0%.

For `COc1ccc(OC)c(NC(=O)CS(=O)(=O)c2ccccc2)c1`, the inhibition is 0%.

For `C#CCNc1c(C)c(C)nc2ncnn12`, the inhibition was 4%.

For `Cc1ccccc1-n1nc(C)c2cc(C(=O)NCc3cccnc3)sc21`, the inhibition was 0%.

For `CCN1CCN(C(=O)c2cn(CCOC)c(=O)c3c2c2ccccc2n3C)CC1`, the inhibition is 1%.

Consider `O=C(Cn1cnc2c(nnn2-c2ccc(F)cc2)c1=O)N1CCCc2ccccc21`, for which the inhibition was 0%.

As to `CCOC(=O)c1ccccc1NC(=O)CSc1nccn1C`, the inhibition was 0%.

In the case of `CCOc1ccc(NC(=O)CN(c2cc(C)cc(C)c2)S(=O)(=O)c2c(C)noc2C)cc1`, the inhibition is 7%.

With `Cc1ccc(CCP(=O)(O)CN2CCOCC2)cn1`, the inhibition was 0%.

For `COc1ccccc1C(=O)NCCNC(=O)c1ccco1`, the inhibition is 0%.

Regarding `CCOC(=O)Cc1csc(NC(=O)CN(C)S(=O)(=O)c2ccc3c(c2)CCC(=O)N3)n1`, the inhibition was 0%.

As to `COC(=O)c1ccccc1S(=O)(=O)N(CCCN1CCOCC1)Cc1cccs1`, the inhibition was 0%.

As for `CS(=O)(=O)N1CCC(C(=O)NCCC2=CCCCC2)CC1`, the inhibition was 6%.

Consider `COc1cccc(C2CC(c3ccccc3)n3ncnc3N2)c1` (stereo not given), for which the inhibition was 8%.

Regarding `Cc1cc(Oc2ccc(Cl)cc2)nc(-c2ccccc2O)n1`, the inhibition was 7%.

Regarding `CN(CC(=O)N1CCN(c2ccc(F)cc2)CC1)S(=O)(=O)c1ccc(F)cc1`, the inhibition was 0%.

Regarding `COc1ccc2nc(NC(=O)CSc3nnc(-c4ccoc4C)n3C)sc2c1`, the inhibition is 2%.

As for `CCc1ccc(NC(=O)c2cc(-c3ccco3)on2)cc1`, the inhibition is 4%.

`Cc1noc(/C=C/N(C)C)c1S(=O)(=O)N1CCCC(C(=O)N2CCCCC2)C1` (stereo not given): the inhibition was 7%.

On to `CCOC(=O)c1[nH]c2ccc(Br)cc2c1NC(=O)CNC`, for which the inhibition is 4%.

`CSc1ccccc1N=CC1=C(O)CC(C)(C)CC1=O`: the inhibition is 0%.

`O=C(O)C1C2C=CC(C3CC23)C1C(=O)NCCc1ccccc1` (stereo not given): the inhibition is 6%.

Turning to `Cc1cc(C)c(NC2=NCC(=O)N2C2CCCCC2)c(C)c1`, the inhibition was 0%.

For the compound `Cc1nnc(SCc2cnc(-c3ccccc3)o2)[nH]c1=O`, the inhibition was 0%.

`CCCCCCn1c(CN2CCCC(C)C2)nc2c1c(=O)n(C)c(=O)n2C` (stereo not given): the inhibition was 6%.

On to `COc1ccc(C(=O)OC(COc2ccccc2)Cn2ccnc2)cc1` (stereo not given), for which the inhibition is 0%.

Turning to `Cn1cc(Cl)c(C(=O)NC2CCCC2)n1`, the inhibition was 6%.

For `CC(C)CC(NC(=O)OC(C)(C)C)C(=O)NC(C(=O)N1CCCC1C(N)=O)C(C)C` (stereo not drawn) (Boc-Leu-Val-Pro-NH2; configuration not given here), the inhibition is 0%.

On to `Cc1cc(C)c(NC(=O)CSc2nnc(-c3ccncc3)n2Cc2ccco2)c(C)c1`, for which the inhibition was 0%.

Consider `Cc1cc(C)c2c(n1)nn1c(N3CCOCC3)cc(C)nc21`, for which the inhibition was 0%.

In the case of `CCOc1cc(-c2nc(-c3ccccc3OC)no2)cc(OCC)c1OCC`, the inhibition was 12%.

With `Cn1c(SCC(=O)N2CCN(c3cccc(Cl)c3)CC2)nnc1-c1ccncc1`, the inhibition was 0%.

In the case of `CCc1nnc(NC(=O)c2ccc(S(=O)(=O)NCC(C)C)cc2)s1`, the inhibition was 0%.

For the compound `Cc1cccc(CS(=O)(=O)Cc2ccc(C(=O)NCC3CCCO3)o2)c1` (stereo not given), the inhibition was 0%.

Consider `COc1cccc(C2=NOC(C(=O)Nc3ccc(C(C)=O)cc3)C2)c1` (stereo not given), for which the inhibition is 0%.

Consider `Cc1ccc(O)c(-c2cc3ccccc3[nH]2)c1`, for which the inhibition was 0%.

With `O=C(O)c1ccc2c(c1)N(Cc1ccccc1F)C(=O)c1ccccc1S2=O` (stereo not given), the inhibition is 0%.

For orientation: inhibition means the drop in the measured response relative to a control, in per cent.
